# The whole screen tested about 65,000 compounds, of which about 1,200 (1.8%) were called active. Many of the other results were omitted from the sample, so actives are more common in it than they were. Values without a mark were called inactive. Rule as the data show it: active = inhibition above about 50%; inactive = the rest.
# Target: Gag-Pol polyprotein (Human immunodeficiency virus type 1 group M subtype B (isolate HXB2)) (UniProt P04585)
# Assay: blockers of HIV-1 RNase H RNA/DNA cleavage – biochemical, fluorescence, primary screen (AID 565)
# Conditions: RT-RNase H RNA/DNA duplex cleavage, at 10 µM, hits give high values
row,Structure (SMILES),inhibition
1,COc1ccccc1NC(=O)CN1CCN(S(=O)(=O)c2ccc(Br)cc2)CC1,-1.95%
2,Cc1nc2nc(CSc3nc4ccccc4s3)cc(=O)n2[nH]1,4.18%
3,CCCCC(=O)N(c1ccc(OC)cc1)C1C=CS(=O)(=O)C1 (stereo not given),-0.43%
4,CCSc1nc(=S)n(CC)c(C)c1C(C)=O,-6.33%
5,CCc1ccc2oc(=O)cc(CN3CCCCC3C)c2c1 (stereo not given),-13.3%
6,N#Cc1c(NC(=O)CCCN2C(=O)c3ccccc3C2=O)oc(-c2ccccc2)c1-c1ccccc1,19%
7,COc1ccc(OC)c(Nc2nc(-c3ccc(O)c(O)c3)cs2)c1,71.9% (active)
8,CC(=O)N1CCN(CCN=CC2=C(O)CC(C)(C)CC2=O)CC1,-3.55%
9,NC(=O)C1CCN(C2OC(=O)c3ccccc32)CC1 (stereo not given),2.61%
10,COc1ccc(N2CCN(C(=O)CSc3ncnc4c3cnn4-c3ccc(OC)cc3)CC2)cc1,54.2% (active)
11,Cc1ccc2cccc(O)c2[n+]1[O-],63.1% (active)
12,Cc1nc2nc(COc3ccccc3)[nH]n2c(=O)c1C,-3.44%
13,Cc1cc(Nc2ccccc2)n(CCC#N)n1,-2.42%
14,CCc1c(C)[nH]c(=S)c(C#N)c1C,84.3% (active)
15,COCCNC(=O)C(c1ccc(C)o1)N(Cc1ccccc1)C(=O)Cn1nnc2ccccc21 (stereo not given),5.47%
16,CCOc1cc(-c2noc(CCC(=O)N3CCOCC3)n2)ccc1OC,-9.69%
17,CCCc1[nH]nc2c1C(C1CC=CCC1)C(C#N)=C(N)O2 (stereo not given),-53.6%
18,COc1cccc(NC(=O)CN(C)S(=O)(=O)c2ccc(C)cc2)c1,-3.65%
19,CCCCCn1c(SCCC(C)C)nc2c1c(=O)[nH]c(=O)n2C,54.8% (active)
20,Clc1ccc(C2CC(c3cccs3)n3ncnc3N2)cc1Cl (stereo not given),-4.72%
21,CCN(CC)CCN1C(=O)C(=O)/C(=C(/O)c2ccc(OC)c(OC)c2)C1c1ccccn1 (stereo not given),5.17%
22,COC(=O)c1cc(S(=O)(=O)NC2CCN(Cc3ccccc3)CC2)cn1C,-1.44%

row,Structure (SMILES),inhibition
1,Cc1ccc(-n2nc(-c3ccco3)cc2C(=O)NCc2cccnc2)cc1,61.9% (active)
2,COC(=O)c1ccc(OC(=O)c2nn(C)cc2Cl)c(OC)c1,-6.66%
3,O=c1c2ccccc2nnn1CSc1nc2sc3c(c2c(=O)n1CC1CCCO1)CCC3 (stereo not given),-3.16%
4,COC(=O)c1ccc2c(=O)n(CC3CCCO3)c(=S)[nH]c2c1 (stereo not given),0.2%
5,COc1cccc(-n2c(SCC(=O)NC3CCCCC3)nc3n[nH]c(C)c3c2=N)c1,-20%
6,CC(C)C1N=C2c3ccccc3N=C(SCC(=O)c3ccc(O)c(O)c3)N2C1=O (stereo not given),96.1% (active)
7,Cc1csc(NC(=O)CN2CCCCCC2)n1,7.02%
8,c1ccc(-n2ncc3c2ncn2c(C4CCCCC4)nnc32)cc1,-1.63%
9,COc1ccc(C(=O)Nc2c(N)nc(SCC(=O)N3CCC(C)CC3)[nH]c2=O)cc1OC,-4.95%
10,Cn1c(=O)[nH]c(=O)c2c1nc(Br)n2CCCCSc1nc2ccccc2o1,19.8%
11,CCOc1ccc(NC(=O)N2CCN(CC)CC2)cc1,-4.55%
12,COc1ccc(N2CCN(C(=O)CSc3nc4cc(OC)c(OC)cc4cc3C#N)CC2)cc1,36.4%
13,COc1ccccc1Cn1c(=S)[nH]c2cc(C(=O)N3CCN(C)CC3)ccc2c1=O,-5.95%
14,COc1ccc(Cc2nnc(NC(=O)Cc3cccs3)s2)cc1,70.2% (active)
15,CCOc1ccc(Nc2oc(Cc3ccccc3)nc2C#N)cc1,-28.4%
16,O=C(NC1CCCCC1)N1CCc2[nH]c3ccccc3c2C1,-1.26%
17,O=S(=O)(c1ccc2ccccc2c1)N1CCN(S(=O)(=O)N2CCOCC2)CC1,-6.43%
18,Cc1c(C(=O)CN2CCOCC2)[nH]c2ccccc12,-6.56%
19,O=C(c1ccccc1-c1ccccc1)N1CCOCC1,4.44%
20,CCN(CC)c1ccc2cc(C(=O)O)c(=O)oc2c1,-8.5%
21,CCOc1cccc(-c2nnc3sc(COc4ccc(OC)cc4)nn23)c1,1.27%
22,O=C(NCCC1=CCCCC1)C1CCN(Cc2cnn(-c3ccccc3)c2-n2cccc2)CC1,-3.34%

row,Structure (SMILES),inhibition
1,COC(=O)N(c1ccc(OC)cc1)P1(=S)OCCC(C)O1 (stereo not given),94.7% (active)
2,Cc1cccc(NC(=O)C2CCCN2S(=O)(=O)c2ccc(F)cc2)c1C (stereo not given),-5.03%
3,COC(=O)c1cn(-c2ccccc2)nc1-c1cccnc1,-35.4%
4,CCN(CC)C(=O)CSc1nnc(-c2cccc(OC)c2)o1,-4.72%
5,Cc1nc(NC(=O)CCC(=O)O)sc1C(=O)N(C)C,0.73%
6,CCOC(=O)Cn1c(N)c(C(=O)OC)sc1=S,56.2% (active)
7,c1ccc2c(c1)OCC(CNc1ncnc3nc[nH]c13)O2 (stereo not given),-8.18%
8,Cc1ccc2nc(NC3=NCN(CCc4ccccc4)CN3)nc(C)c2c1,11.4%
9,N#CCCn1cnc2ccccc21,-0.17%
10,CCCc1nnc(NC(=O)c2cc(OC)cc(OC)c2)s1,4.61%
11,Cc1nc2ccccc2c(=O)n1CCCn1ccnc1,-6.99%
12,CC(C)(C)c1cc(C(=O)NCc2cccnc2)ccn1,3.16%
13,CCN(Cc1ccccc1)C(=O)CSc1nc(C)cc2c1C(=O)OC2,-15.7%
14,O=C(Nc1ccc(-c2nnc(-c3ccccc3)o2)cc1)C1CCCO1 (stereo not given),4.33%
15,CCOC(=O)c1c(C)c(C(=O)NCCc2ccc(S(N)(=O)=O)cc2)c(C)n1CC,-6.32%
16,CCOC(=O)c1sc(=S)n2c1[nH]c(=O)c1ccc(C(=O)OC)cc12,93.6% (active)
17,CC1CCc2c(sc(NC(=O)c3ccc(Cn4cc(Br)cn4)o3)c2C(N)=O)C1 (stereo not given),88.6% (active)
18,CCC(C)Sc1nc2c(c(=O)[nH]c(=O)n2C)n1CC(O)COc1cccc2ccccc12 (stereo not given),76.5% (active)
19,CC(=O)Nc1cccc2c1[n+]([O-])c(C)c(C)[n+]2[O-],-5.6%
20,O=C(NCc1ccccn1)c1cc2ccccc2oc1=O,-3.63%
21,Nc1ccc(-c2nnc(-c3ccc(-c4ccccc4)cc3)o2)cc1,80.5% (active)

# — PubChem BioAssay AID565 (University of Pittsburgh Molecular Library Screening Center, 2006)
